Compounds with a hit are over-represented: about 10% of the library has one in this group of screens.
BAZ2B inh: blocks human BAZ2B. AID 504333. 360,000 tested, 4.4% active. AlphaScreen BAZ2B-H3K14Ac peptide displacement. Q9UIF8. Potency, µM (titrated, usually from 114 µM), hits mostly inhibitors; further: nearly all actives have a fitted effect of over 60% in size
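Complex of BAZ2B and biotin-H3K14Ac (50 nM apiece) forms over 30 min at RT, then faces library compounds up to 110 uM for another 30 min; AlphaScreen beads added, 20 min dark incubation, luminescence read.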
CtBP-E1A blk: blocks the CtBP interaction with E1A; AlphaScreen GST-E1A/His-CtBP binding, 1536-well; active compounds read low; activity change, % (test concentration not listed); 340,000 tested, 0.49% active; AID 651724; in the data active means activity change below about -65%; inconclusive means mostly about -30% to -63%
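AlphaScreen with 125 nM GST-E1A and 125 nM His-CtBP (5X stocks) in Tris pH 8.0, 300 mM NaCl, BSA, Tween 20, TCEP. Compounds preincubated 2 h at 37 deg C, then glutathione donor/nickel acceptor beads added for 1 h at 37 deg C in dark.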
JMJD2A Tudor: JMJD2A Tudor domain (human) inhibition; O75164; AlphaScreen JMJD2A-Tudor / H3K4me3 peptide binding; Potency, µM (titrated, usually from 114 µM), actives largely listed as inhibitors; 390,000 tested, 4.4% active; AID 504339; further: nearly all actives have a fitted effect of over 50% in size
HP1b chromo inh: inhibitors of HP1-beta chromodomain binding to methylated histone tails; P83916; AlphaScreen HP1-beta / biotin-H3K9me3 peptide binding; Potency, µM (titrated, usually from 114 µM), actives largely listed as inhibitors; 390,000 tested, 0.56% active; further: nearly all actives have a fitted effect of over 70% in size
Target sequence (P83916 whole entry, looked up): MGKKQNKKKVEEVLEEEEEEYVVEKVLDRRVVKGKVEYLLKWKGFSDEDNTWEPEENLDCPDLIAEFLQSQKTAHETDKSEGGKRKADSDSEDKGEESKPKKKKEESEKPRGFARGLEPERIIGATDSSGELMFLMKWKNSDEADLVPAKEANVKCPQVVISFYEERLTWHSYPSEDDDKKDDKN
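AlphaScreen: HP1-beta (50 nM) preformed 30 min with biotin-H3(1-18)K9me3 peptide (50 nM) in PBS pH 7.4, 0.01% Tween-20. Compound added for 30 min at RT, then streptavidin donor/nickel chelate acceptor beads (10 ug/mL) for 30 min.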
G9a inh: inhibitors of human histone lysine methyltransferase G9a; Potency, µM (top dose mostly 102 µM), hits mostly inhibitors; Q96KQ7; 350,000 tested, 8.8% active; G9a H3K9 monomethylation, AlphaScreen, 2 h; further: nearly all actives have a fitted effect of over 75% in size
Target sequence (Q96KQ7 913-1193 limits assumed): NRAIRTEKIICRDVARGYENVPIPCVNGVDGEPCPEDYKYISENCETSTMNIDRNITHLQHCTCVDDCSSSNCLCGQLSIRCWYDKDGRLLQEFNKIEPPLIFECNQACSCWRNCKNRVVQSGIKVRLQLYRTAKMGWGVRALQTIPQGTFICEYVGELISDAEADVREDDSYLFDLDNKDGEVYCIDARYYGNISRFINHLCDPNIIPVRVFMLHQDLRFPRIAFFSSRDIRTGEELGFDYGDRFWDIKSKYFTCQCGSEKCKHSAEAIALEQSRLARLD
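Enzyme 20 nM + cpd, 15 min RT; add b-H3K9 pep 500 nM / SAM 20 uM; 2 h RT; anti-H3K9me1 Ab 0.5 ug/mL + SA donor / anti-rabbit acceptor beads 20 ug/mL each, 10 min; AlphaScreen read.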
Six1-Eya2 inh: inhibitors of human Six1/Eya2 interaction. AlphaScreen GST-Six1/His-Eya2 binding, biochemical; active compounds read low. activity change, % (no concentration beside the values). 360,000 tested, 0.56% active; in the data active means activity change below about -65%; inconclusive means mostly about -30% to -63%
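GST-Six1 + His-Eya2 (5X stock: 250/500 nM); Tris pH 8.0, 300 mM NaCl, 0.05% BSA, 0.02% Tween 20; GSH donor/Ni acceptor beads; 1 h 37 °C dark; AlphaScreen readout.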
ME-1 growth: inhibitors of ME-1 leukemia cell proliferation, CBFb-RUNX1 project; 140 tested, 20% active; AID 504370; Potency, µM (doses to about 56.1 µM), most hits filed as inhibitors; ME-1 cell proliferation, ATP luminescence, 48 h; shares compounds with BAZ2B inh
Large screens that a line does not name were inactive (follow-up assays come after a bar, where shown). Unless noted, the call rests on the fitted dose curve; in most records, active means well fitted curve in the direction sought with a large enough effect; inconclusive means small, poorly fitted or top-dose-only effect, or another doubt; inactive means no such curve, though single readings can be large; an effect the other way counts as inactive or inconclusive.

COC(=O)c1ccc2c(=O)n(CCCCCC(=O)NCCc3ccccc3)c(=O)[nH]c2c1	none (no result: CtBP-E1A blk, Six1-Eya2 inh)
COc1ccc2c(c1)-c1nc(N)sc1CC2	BAZ2B inh inconclusive, JMJD2A Tudor inconclusive, HP1b chromo inh inconclusive, G9a inh 25µM | ME-1 growth inactive
CCNC1=C(Cl)C(=O)c2ccccc2C1=O	BAZ2B inh 35µM, CtBP-E1A blk inconclusive, JMJD2A Tudor 50µM, HP1b chromo inh inconclusive, G9a inh inconclusive, Six1-Eya2 inh inconclusive | ME-1 growth inconclusive
Cc1nc(NS(=O)(=O)c2ccc(N)cc2)nc(C)c1Br	none (no result: BAZ2B inh, CtBP-E1A blk, JMJD2A Tudor, HP1b chromo inh, Six1-Eya2 inh)
COc1cccc(CNC(=O)c2nn(-c3ccccc3Cl)nc2CO)c1	none (no result: CtBP-E1A blk, Six1-Eya2 inh)
CC(=O)Oc1cc(-c2coc3cc(OC(C)=O)c(OC(C)=O)c(OC(C)=O)c3c2=O)cc(OC(C)=O)c1OC(C)=O	none (no result: BAZ2B inh, CtBP-E1A blk, JMJD2A Tudor, HP1b chromo inh, Six1-Eya2 inh) | ME-1 growth inactive
O=C(COc1ccccc1Cl)Nc1ccc2nc(SCC(=O)N3CCOCC3)sc2c1	BAZ2B inh inconclusive (no result: CtBP-E1A blk, Six1-Eya2 inh)
CCn1nnc(NC(=O)CSc2ccc(Cl)cc2)n1	BAZ2B inh inconclusive, JMJD2A Tudor inconclusive, G9a inh 71µM
CCOC(=O)CSc1nc2c(sc(=S)n2-c2ccccc2OC)c(=O)n1Cc1ccco1	G9a inh 44.7µM
Cc1nnc(SC(C)C(=O)Nc2ccc(N3CCOCC3)cc2)n1Cc1ccccc1 (stereo not given)	G9a inh 71µM
CC(C)Cn1c(SC(C)C(=O)Nc2ccc(N3CCOCC3)cc2)nc2ccccc21 (stereo not given)	BAZ2B inh 35µM, JMJD2A Tudor inconclusive, HP1b chromo inh inconclusive, G9a inh inconclusive (no result: CtBP-E1A blk)
CCCN1C(=O)S/C(=C/c2ccc(N3CCOCC3)o2)C1=O	BAZ2B inh inconclusive
O=C(NNc1c(Cl)cccc1Cl)c1sc2ccccc2c1Cl	JMJD2A Tudor inconclusive (no result: BAZ2B inh, CtBP-E1A blk, G9a inh, Six1-Eya2 inh)
O=C1NC(=Nc2ccccc2)S/C1=C\c1ccccc1	none
CCOc1ccc(C(=O)CCNC(Cc2cnc[nH]2)C(=O)O)cc1 (stereo not given)	BAZ2B inh 18µM, CtBP-E1A blk -66, JMJD2A Tudor inconclusive, G9a inh inconclusive, Six1-Eya2 inh inconclusive
Cc1ccc(N=Nc2ccc(O)c3ncccc23)cc1C	JMJD2A Tudor inconclusive, G9a inh inconclusive
COc1ccc(C2/C(=C(/O)c3ccc(F)cc3)C(=O)C(=O)N2CCCN(C)C)cc1 (stereo not given)	none (no result: BAZ2B inh, G9a inh)
O=C(CCl)N(Cc1cc(=O)[nH]c2ccccc12)c1ccccc1	G9a inh 39.8µM (no result: CtBP-E1A blk)
N#C/C(=C(/O)CSc1nnc(Cc2cccs2)n1C1CCCCC1)c1nc2ccccc2[nH]1	G9a inh inconclusive
Cc1cccc2cc(C#N)c(SCC(=O)NNC(=O)Cc3ccccc3)nc12	none
O=S1(=O)N=C(Oc2cccc(-c3ccccc3)c2)c2ccccc21	none (no result: BAZ2B inh, CtBP-E1A blk, HP1b chromo inh, G9a inh, Six1-Eya2 inh)
N#C/C(=N\Nc1ccccc1Cl)C(=O)c1ccccc1	BAZ2B inh inconclusive, G9a inh inconclusive
CCn1c(-c2ccc3ncccc3c2)n[nH]c1=S	JMJD2A Tudor 5µM, G9a inh 10µM
CC(C)C1Cc2c(sc3c2c(=O)n(-c2ccccc2)c2n[nH]c(=S)n32)CO1 (stereo not given)	JMJD2A Tudor 20µM, G9a inh 1.3µM
Oc1ccccc1/C=N/Nc1ncc(Br)cn1	Six1-Eya2 inh inconclusive | ME-1 growth 35µM
O=C(Cc1ccc(NC(=O)C2CCN(C(=O)CCc3ccccc3)CC2)cc1)Nc1ccc(C(=O)N2CCOCC2)cc1	none (no result: BAZ2B inh, G9a inh)
Cc1ccccc1C(=O)N1CCN(c2ccc(NC(=O)c3cccnc3Cl)cc2)CC1	G9a inh inconclusive
Cc1cc(=O)[nH]c(N/N=C/c2ccc(Br)s2)n1	CtBP-E1A blk inconclusive, Six1-Eya2 inh -73
COc1ccc(NC(=S)Nc2ccc3nsnc3c2)cc1	JMJD2A Tudor inconclusive, HP1b chromo inh inconclusive, G9a inh 2µM
C=CCOc1c(Cl)cc(CNc2ccc(C)c(Cl)c2)cc1OC	none (no result: CtBP-E1A blk, JMJD2A Tudor, HP1b chromo inh, Six1-Eya2 inh)
COc1ccc(C2C(C(=O)C(C)(C)C)=C(O)C(=O)N2Cc2ccccc2)cc1 (stereo not given)	none
CC(C)OC(=O)CN1C(=O)S/C(=C/c2ccc(N3CCCCC3)o2)C1=O	BAZ2B inh inconclusive, JMJD2A Tudor inconclusive, G9a inh inconclusive
CC1C(=O)N2CCCc3cc(NS(=O)(=O)c4ccc(F)cc4)cc1c32 (stereo not given)	G9a inh 50.1µM
c1ccc(CSc2ccc(-c3ccccn3)nn2)nc1	BAZ2B inh 4.5µM, CtBP-E1A blk -94, JMJD2A Tudor inconclusive, Six1-Eya2 inh -93 | ME-1 growth inconclusive
COc1ccc(-n2c(O)c(/C=N/NS(=O)(=O)c3cccc([N+](=O)[O-])c3)c3ccccc3c2=O)cc1OC	BAZ2B inh 50.1µM, JMJD2A Tudor inconclusive, G9a inh 39.8µM
CC1CCN(C(=O)C(C)OC(=O)c2ccc(S(C)(=O)=O)c([N+](=O)[O-])c2)CC1 (stereo not given)	none (no result: BAZ2B inh, CtBP-E1A blk, G9a inh, Six1-Eya2 inh)
CCN1CCN(c2cc(=O)n(Cc3ccc(F)cc3)c(=O)[nH]2)CC1	G9a inh inconclusive (no result: BAZ2B inh, CtBP-E1A blk)
COc1cccc(N2CC(NC(=O)C(c3ccccc3)c3ccccc3)CC2=O)c1 (stereo not given)	none (no result: CtBP-E1A blk, Six1-Eya2 inh)
C=CCC[C@H](CCCCC)OC(=O)/C=C/[C@@H](O)[C@H](O)C[C@@H](O)CC=C	none (no result: BAZ2B inh, JMJD2A Tudor, HP1b chromo inh, G9a inh)
N[C@H](Cc1ccc(O)c(O)c1)C(=O)O	G9a inh 18µM (no result: BAZ2B inh, CtBP-E1A blk, JMJD2A Tudor, HP1b chromo inh, Six1-Eya2 inh) | ME-1 growth inactive
NC(Cc1ccc(O)c(O)c1)C(=O)O (stereo not given)	none (no result: BAZ2B inh, CtBP-E1A blk, JMJD2A Tudor, HP1b chromo inh, G9a inh, Six1-Eya2 inh) | ME-1 growth inconclusive
COc1cccc(Nc2nc(-c3cccc(N4C(=O)c5ccccc5C4=O)c3)cs2)c1	BAZ2B inh inconclusive, JMJD2A Tudor inconclusive, HP1b chromo inh inconclusive, G9a inh 14µM
NCCc1ccc(O)c(O)c1	BAZ2B inh inconclusive, JMJD2A Tudor 32µM, HP1b chromo inh 14µM, G9a inh 8.9µM | ME-1 growth inactive

Screening data from PubChem.
